Test results published in PubChem BioAssay AID1012 (Sanford-Burnham Center for Chemical Genomics, 2008).
In all, about 200,000 compounds went through this assay and about 520 (0.26%) were called active. The entries come from a sample that favours actives as a whole. Values without a mark were called inactive.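 Rule for the calls: active = tissue-nonspecific alkaline phosphatase inhibition above about 50% at 20 µM in the single-dose screen (limit read from the data); inactive = the rest.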

target: Alkaline phosphatase, tissue-nonspecific isozyme (Homo sapiens) (UniProt P05186); assay: blockers of alkaline phosphatase TNAP activity – biochemical, luminescent, no phosphate acceptor, uHTS, primary screen (AID 1012); conditions: purified TNAP, CDP-star luminescence, 30 min; at 20 µM; active compounds read high;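 note: 0% = DMSO negative control and 100% = EDTA positive control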
Sequence (P05186 whole entry, looked up): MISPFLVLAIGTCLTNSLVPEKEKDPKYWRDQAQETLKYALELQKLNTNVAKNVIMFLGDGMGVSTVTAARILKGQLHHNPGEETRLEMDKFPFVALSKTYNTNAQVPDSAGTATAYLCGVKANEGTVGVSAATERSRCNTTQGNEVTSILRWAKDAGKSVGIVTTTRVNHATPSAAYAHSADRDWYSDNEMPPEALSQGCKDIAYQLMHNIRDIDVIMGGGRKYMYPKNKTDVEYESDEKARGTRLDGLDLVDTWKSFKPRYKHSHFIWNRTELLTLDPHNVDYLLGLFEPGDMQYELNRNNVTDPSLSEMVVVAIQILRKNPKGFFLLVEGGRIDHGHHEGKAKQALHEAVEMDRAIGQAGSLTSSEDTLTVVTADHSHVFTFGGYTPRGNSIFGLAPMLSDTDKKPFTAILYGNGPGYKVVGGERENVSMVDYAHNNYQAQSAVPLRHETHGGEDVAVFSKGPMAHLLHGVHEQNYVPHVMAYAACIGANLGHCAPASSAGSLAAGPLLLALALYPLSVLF

O=C(N/N=C/c1c(O)n(Cc2ccccc2)c(=O)[nH]c1=O)c1ccccc1 was tested, and the inhibition was 94.3% (active).

First: CCC(=NCc1ccco1)c1c(O)n(Cc2ccccc2)c(=O)[nH]c1=O
Second: CN(C)CCCN=Cc1c(O)n(Cc2ccco2)c(=O)[nH]c1=O
The inhibition of the first is higher: -5.5% for the first, -20.3% for the second.

First: O=C(OCCN1CCOCC1)C1(c2ccccc2)CCCC1
Second: O=C(NCC(c1cccnc1)N1CCN(c2ccccc2)CC1)Oc1ccccc1 (stereo not given)
The inhibition of the first is higher: -3% for the first, -8.6% for the second.
